# Assay results: the supplement of paper PMC11417369
# In all, about 25,000 sequences were measured (“ln(normalized median fluorescence intensity)”: median about 9.7, highest 2% from about 11 on). The sample holds the highest values, similar sequences and a random draw of the others, so the mix is not that of the screen.
# Test system: PfAP2-HC AP2 domain (GST-tagged)
# Test: gcPBM binding intensity (ln(normalized median fluorescence intensity)); higher = stronger DNA binding
# Method in brief: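 Each value is the highest Masliner-normalised natural-log median intensity across replicate spots of either orientation of a probe. The probes were primer-extended double-stranded 36-bp intergenic genomic sequences on an Agilent 4 × 180k array, alongside negative controls, exposed for 1 h to GST-tagged P. falciparum DNA-binding domains expressed in E. coli. Bound protein was picked up with Alexa488 anti-GST antibody and scanned at 488 nm.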
row,Sequence,gcPBM binding intensity (ln)
1,AAAAAAAAAAAACACACACACACACCCATATATAAA [CACACA_site1170],11.1
2,TTTATAAAATTATTTGCATGTAACAATTATAAATTG [TGCATGCA_site1026],9.42
3,TTTTTTACATCCATAAAACTTTTTCTCTTTTAAAAT [CACACA_negctrl_site1745],9.43
4,TACAGACATAGACACACACACACGCATAAAAAAAAA [CACACA_site6820],11.4
5,AAGTAAAAAAATAGCACACACACAAAAACACAGACA [CACACA_site4839],10.7
6,AAAAAAATAAAACACACACACAAAAAAATAAAAATA [CACACA_site465],10.8
7,ATTATAACCATATACACACCCATATAAATAAATATA [CACACA_site6926],10.5
8,TTGTTTCTTTTTTTTTGTACATATATATTGTATATT [XGTACX_site7602],9.89
9,AAATAATATAAACATACACACACACCGATATATATA [CACACA_site8945],10.7
10,TATATACATAGACACCCACACACAAAAAAAAAAAAA [CACACA_site8186],10.2
11,AAAAAAAACGGACACACACACATACAAAATATATAT [CACACA_site4910],10.8
12,TATATACATATATACACACACATATATATATATATA [CACACA_site2805],10.1
13,ATTTGGCATGGACACACACACACACCGACAGACATA [CACACA_site4491],11.4
14,AAAAAAAAAAAACACACACACACACTAATATATAAA [CACACA_site8302],10.9
15,GGATGTATTTATATGTGTATGTGTTTGGAAATATGT [XGTACX_negctrl_site99],9.85
16,AAAAAAAACAGACACACACACAAATACATACACAAA [CACACA_site705],10.5
17,TCATTTCACGGACACACACACACAATATATTTCCTT [CACACA_site6023],10.9
18,TATGGTAAATACAACACACACACATATGTATTTATA [CACACA_site4666],10.3
19,GTATAATTGGAAATTACACACCTTAGAATGTAACAT [CACACA_site4059],9.68
20,TGAATAATAAAAAATACACACACATATATATATATT [CACACA_site9146],10.1
21,TGCAACAAAATAAACACACACACACCCCCACAAAAA [CACACA_site3388],10.6
22,AAAAACCATGGGCACACACACATAATATATAATATA [CACACA_site1425],10.4
23,GGAAGGATATAACATACACACACACCCATATATATA [CACACA_site9376],10.3

row,Sequence,gcPBM binding intensity (ln)
1,ATAGAATAAATTTTGTCATTTATTCCTTATATATAA [GTGCAC_negctrl_site227],9.56
2,TGTAGTCTGGAGAAGAGTACACAGTATCTGGTAGCT [XGTACX_site2036],9.72
3,TATATATACATATACACACACACACCCATATATATA [CACACA_site2246],11.1
4,TATTAATTAAACCATACACACATAATTTTTTTATAA [CACACA_site843],9.85
5,AATATAAACACAAACACACACATATATATATATATA [CACACA_site4307],10.1
6,AAATATAAATATACTCGTACATATATATATATATAT [XGTACX_site6940],9.72
7,TTGGCATACGGACACACACACACACCCAGACATATA [CACACA_site4492],10.4
8,ATAAAAATATTACGCACACACAAACTTATTCATTAT [CACACA_site1969],10.2
9,TGCATATGCATTATTTGTACATATGTAGATAATTAT [XGTACX_site6930],9.63
10,AGCACCCACCAACACACACACACACCCACCCACCGA [CACACA_site368],11.2
11,TTGTAAGAAAAACACACACACACATATATATATATA [CACACA_site795],10.3
12,AATAATAGAAGCACCCACCCACCACCACCCACACAT [CACACA_negctrl_site1033],10.9
13,TATATATATATACCAACACACATACATATATATATA [CACACA_site8530],9.99
14,GCATCTCATTTGTGATGTACTATATTATCCGTTTTT [XGTACX_site7576],9.71
15,AAAATACAGAAACACACACACACACCCATATATATA [CACACA_site3559],10.7
16,AACGAACACTATTACACACATACATACATATGTATG [CACACA_site1859],10.1
17,ATTATATATATCAGGTGTACGTAAAAAAAATGGACG [XGTACX_site1028],9.88
18,ATATACAAAGGATTAACACACATATTATTATAGATA [CACACA_site6966],9.87
19,AAATAAAATACATATAAACACACATATAAACCAACA [CACACA_site8789],10.2
20,ACTTACCCATTTATTACACACATAAAGGAAAATTTT [CACACA_site4873],9.88
21,GTCATATTAATATGTACACACATATTTATATTTATA [CACACA_site6798],9.83
22,TGTATATTTGTTGTTACACACATATATTTTTTTTTT [CACACA_site128],9.86
23,AAGAATGTTAATAGTACACACAATTATTATATAAAT [CACACA_site3739],9.93

row,Sequence,gcPBM binding intensity (ln)
1,ACCTATTTCAAACACACACACACACTAGCAAACATA [CACACA_site4695],10.9
2,CATATATACACATACACACACACACGGACACGCACA [CACACA_site6910],10.5
3,AAAAAAATAAAGGATATACACACTAATTATATATAT [CACACA_site2812],9.81
4,AAAAAAAACAAACACACACACAAATATTTATATATT [CACACA_site436],10.5
5,TATATATAAAAACACACACACACACCCTATAATTAT [CACACA_site4063],11.3
6,AAAACAAACAGACACACACACATATATATATATATA [CACACA_site3655],10.8
7,ACTTGTAAGAAACACACACACACACCCATATATATA [CACACA_site796],11.5
8,TATATGTTTGAATATACACACAACATATTTATATAT [CACACA_site7832],9.74
9,GCACATAAATATATGACACACACACCGATTATATAT [CACACA_site9003],10.8
10,TATTCTAATATATGCATACACACAAATGTGAATATA [CACACA_site2143],9.66
11,TAAATAAATTTATACACACACACACGGATATAAATA [CACACA_site6532],10.6
12,AACTCTTAGAATGACGGTACAGTATAATAGGTGAAC [XGTACX_site7163],9.69
13,AAACTATTCACTATAATACATTAGAAGTGAATAAAA [TGCATGCA_negctrl_site498],9.64
14,AGAAAGAAAGAATACACACACACATATATAAATATC [CACACA_site7716],10.4
15,TATCTCATAGTATACACACACACACGCGCACATATA [CACACA_site6917],10.5
16,TTAATACCCAGACACACACACACAAAATAAAATACA [CACACA_site7968],11
17,TATCCATATTTGTTCACACACACACCGATTTATATA [CACACA_site5888],10.2
18,AAGAAATATTTATACACACACACAAACATATAAATA [CACACA_site6981],11.1
19,TAGACTCCCAGACACACACACACACCCATATAATAT [CACACA_site593],10.5
20,GTTACACAAACAAACACACACACACGCACGCACAAA [CACACA_site7191],11.3
21,AAATAACACATATATACACACATATAAATATAATAT [CACACA_site2692],10.3
22,ATGATACATAAAGAATATAAAACATGAAATATAATA [CACACA_negctrl_site1461],9.79
23,TATTACCCATATTATACACACATATATTATATATAT [CACACA_site1567],10.2

row,Sequence,gcPBM binding intensity (ln)
1,TAAATATATATATATAGTACAATATAATTATGATAT [XGTACX_site258],9.75
2,ACCGTGGGAGGACACACACACACACGCACATATATA [CACACA_site6289],11.1
3,TAAGTATACGCATACACACACACACCCAAAAAAAAA [CACACA_site425],10.4
4,CACAGATAAATTAACACACACACACCCATATATATA [CACACA_site3960],10.5
5,ATTCATATGAAACACACACACACACCCATAAAAAAA [CACACA_site3246],10.5
6,TATATATATATATACACACACACACCCCAAAGCGTA [CACACA_site64],11.1
7,ATAATATGAAAACACACACACACACTAGAAAAAAAA [CACACA_site5153],10.9
8,TTGTAGGTAAATATGTGTACGCATTATTATTCTTAA [XGTACX_site216],9.58
9,AAAAAAAAAAAAAACACACACACACGCATACACATA [CACACA_site7364],10.7
10,ACGGACTTAAAATACACACACACCAAAAAAAAAAAA [CACACA_site7304],10.2
11,ATAATTAACAAATACACACACACACCCAGACAAAAA [CACACA_site4445],10.8
12,AAAAAAAAAAAAAACACACACACAATAGTATATAAA [CACACA_site957],10.3
13,TTAATGTACAGACACCCACACACAAACAAATATATA [CACACA_site8888],10.2
14,TTTTAATGAAAACACACACACACATATATATATATA [CACACA_site5295],11.1
15,CCCACAGACGGACACACACACACATATATATATATA [CACACA_site4352],11.1
16,AAAAAAAAAAAATATACACACACACCGACACATAAA [CACACA_site9270],10.9
17,AAAAAAAAAAAAAATACACACACACCGATATATATA [CACACA_site8142],10.6
18,AAAACAAACAGACACACACACATATTTATATTTATA [CACACA_site7681],11
19,AAAAAACACAGACACACACACATATACATACATACA [CACACA_site2666],10.7
20,CATACATACAGACACACACACATATAAATACATACA [CACACA_site6533],10.3
21,ATACATATGTATATTTGTACATATTAGACAATCTTA [XGTACX_site6706],9.37
